Consider 16 compounds from PubChem BioAssay.

Experiment [1] is described as follows: compounds binding Alexa647 anti-His antibody – biochemical, small-molecule microarray, 635 nm fluorescence, artefact control for SMM control protein annotation, primary screen (AID 1128).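 Also: score merges feature fluorescence with signal-to-noise for each printed compound spot.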 Conditions: higher = more signal.
The subject of experiment [2] is Human papillomavirus type 1a E7 protein (residues 1-88). Kind of experiment: HPV1a E7 small-molecule binders, primary screen, biochemical, small-molecule microarray, residues 1-88, 635 nm (AID 1129). Conditions: small-molecule microarray binding, fluorescence 635 nm; higher = more signal.
The target of experiment [3] is Focal adhesion kinase 1 (Homo sapiens) (UniProt Q05397). Kind of experiment: PTK2 protein binding on printed compound slides – biochemical, small-molecule microarray, 635/667 nm fluorescence, BSA, DTT, primary screen (AID 1130).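 Also: composite of spot emission at 667 nm and signal to noise over triplicate slides.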 Conditions: 635 nm fluorescence, higher = more signal.
Sequence of Focal adhesion kinase 1 (Homo sapiens) (Q05397 whole entry, looked up): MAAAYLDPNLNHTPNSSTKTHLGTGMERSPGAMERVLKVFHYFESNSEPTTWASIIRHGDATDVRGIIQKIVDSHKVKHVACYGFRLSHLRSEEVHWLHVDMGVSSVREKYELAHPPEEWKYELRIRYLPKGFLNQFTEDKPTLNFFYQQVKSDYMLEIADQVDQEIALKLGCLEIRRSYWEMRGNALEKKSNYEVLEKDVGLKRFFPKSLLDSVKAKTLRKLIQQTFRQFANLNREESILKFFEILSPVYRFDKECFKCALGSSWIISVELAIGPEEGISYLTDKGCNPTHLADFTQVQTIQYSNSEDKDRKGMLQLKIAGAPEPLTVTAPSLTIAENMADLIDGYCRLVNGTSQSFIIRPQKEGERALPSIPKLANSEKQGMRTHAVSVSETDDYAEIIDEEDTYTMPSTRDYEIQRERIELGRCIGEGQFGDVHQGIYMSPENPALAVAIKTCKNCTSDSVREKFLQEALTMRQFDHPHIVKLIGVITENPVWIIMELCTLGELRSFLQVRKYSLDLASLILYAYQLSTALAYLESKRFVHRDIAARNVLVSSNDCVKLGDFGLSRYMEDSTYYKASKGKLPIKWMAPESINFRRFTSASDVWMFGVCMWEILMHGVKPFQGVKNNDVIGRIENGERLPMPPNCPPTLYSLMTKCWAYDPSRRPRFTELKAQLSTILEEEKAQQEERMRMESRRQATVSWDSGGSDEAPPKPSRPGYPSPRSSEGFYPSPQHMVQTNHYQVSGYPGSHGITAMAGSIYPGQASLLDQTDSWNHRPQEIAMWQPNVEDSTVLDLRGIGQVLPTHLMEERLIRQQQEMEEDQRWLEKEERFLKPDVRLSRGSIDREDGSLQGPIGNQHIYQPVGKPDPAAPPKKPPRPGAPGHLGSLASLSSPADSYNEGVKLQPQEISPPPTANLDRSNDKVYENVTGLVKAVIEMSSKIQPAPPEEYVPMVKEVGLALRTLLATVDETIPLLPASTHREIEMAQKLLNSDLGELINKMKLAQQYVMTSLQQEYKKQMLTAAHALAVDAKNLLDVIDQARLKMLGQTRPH
The test system of experiment [4] is Fibrinogen (Alexa647-labelled). Kind of experiment: Alexa647-fibrinogen binding to printed small molecules – biochemical, small-molecule microarray, 635/667 nm fluorescence, artefact control for SMM control-protein annotation, profiling panel (AID 1131).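 Also: z-score merges 667 nm fluorescence with per-spot signal-to-noise over triplicate slides.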 Conditions: fibrinogen-A647 binding fluorescence, higher = more signal.
Experiment [5] deals with Follistatin (Homo sapiens) (UniProt P19883). Briefly: FST protein binding to printed compounds – biochemical, small-molecule microarray, 635/667 nm fluorescence, primary screen (AID 1132). Particulars: 635 nm fluorescence, higher = more signal.
Sequence of Follistatin (Homo sapiens) (P19883 whole entry, looked up): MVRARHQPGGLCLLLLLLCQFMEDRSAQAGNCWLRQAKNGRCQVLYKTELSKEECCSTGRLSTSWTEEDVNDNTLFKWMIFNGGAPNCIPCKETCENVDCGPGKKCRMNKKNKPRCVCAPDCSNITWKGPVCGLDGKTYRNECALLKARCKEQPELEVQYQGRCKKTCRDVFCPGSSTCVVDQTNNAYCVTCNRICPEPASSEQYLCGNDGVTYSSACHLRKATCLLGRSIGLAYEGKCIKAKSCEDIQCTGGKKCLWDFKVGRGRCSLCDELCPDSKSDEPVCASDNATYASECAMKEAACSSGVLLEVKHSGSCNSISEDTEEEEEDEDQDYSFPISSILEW
The target of experiment [6] is Fibroblast growth factor 2 (Homo sapiens) (UniProt P09038). Briefly: basic fibroblast growth factor binding to printed compounds – biochemical, small-molecule microarray, 635/667 nm fluorescence, primary screen (AID 1133). Conditions: FGF2, fluorescence 635/667, higher = more signal.
Sequence of Fibroblast growth factor 2 (Homo sapiens) (P09038 whole entry, looked up): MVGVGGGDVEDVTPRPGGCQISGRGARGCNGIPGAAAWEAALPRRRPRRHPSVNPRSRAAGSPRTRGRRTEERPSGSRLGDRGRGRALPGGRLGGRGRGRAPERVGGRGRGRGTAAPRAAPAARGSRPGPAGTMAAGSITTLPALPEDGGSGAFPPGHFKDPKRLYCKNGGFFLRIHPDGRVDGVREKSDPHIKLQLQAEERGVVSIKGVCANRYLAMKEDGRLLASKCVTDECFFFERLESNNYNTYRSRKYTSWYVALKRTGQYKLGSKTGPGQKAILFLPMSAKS
Experiment [7] in a line: JC-1 mitochondrial potential readout, lung cancer cells – cell-based, A549, JC-1 fluorescence, basal, 24 h, 100 nL, profiling panel (AID 1138).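 Also: A549 lung adenocarcinoma cells under basal conditions with no added stimulus; test concentration not given here.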 Particulars: higher = more signal.
The next experiment relates to Lefty1. Briefly: Lefty1 protein binding to printed compounds – biochemical, small-molecule microarray, 635/667 nm fluorescence, primary screen (AID 1139). Particulars: fluorescence 635/667, higher = more signal.
Experiment [8] concerns wheat germ agglutinin (Triticum aestivum), Alexa647-labelled. Briefly: Alexa647-WGA lectin binding to printed small molecules – biochemical, small-molecule microarray, 635/667 nm fluorescence, artefact control for SMM control-protein annotation, profiling panel (AID 1140).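 Also: score merges 667 nm feature emission with signal to noise over triplicate slides.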 Particulars: WGA-A647 binding, 635 nm fluorescence, higher = more signal.
The target of experiment [9] is Luciferin 4-monooxygenase (Photinus pyralis) (UniProt P08659). Briefly: inhibition of purified Photinus pyralis luciferase – biochemical, luminescence, purified enzyme, 2006 set, primary screen (AID 1141).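 Also: cell-free assay with purified firefly luciferase at 100 ng per well in PBS; test concentration not given here.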 Conditions: purified firefly luciferase, SteadyGlo luminescence, 30 min; higher = more signal, called active from +8 up or from −8 down.
Sequence of Luciferin 4-monooxygenase (Photinus pyralis) (P08659 whole entry, looked up): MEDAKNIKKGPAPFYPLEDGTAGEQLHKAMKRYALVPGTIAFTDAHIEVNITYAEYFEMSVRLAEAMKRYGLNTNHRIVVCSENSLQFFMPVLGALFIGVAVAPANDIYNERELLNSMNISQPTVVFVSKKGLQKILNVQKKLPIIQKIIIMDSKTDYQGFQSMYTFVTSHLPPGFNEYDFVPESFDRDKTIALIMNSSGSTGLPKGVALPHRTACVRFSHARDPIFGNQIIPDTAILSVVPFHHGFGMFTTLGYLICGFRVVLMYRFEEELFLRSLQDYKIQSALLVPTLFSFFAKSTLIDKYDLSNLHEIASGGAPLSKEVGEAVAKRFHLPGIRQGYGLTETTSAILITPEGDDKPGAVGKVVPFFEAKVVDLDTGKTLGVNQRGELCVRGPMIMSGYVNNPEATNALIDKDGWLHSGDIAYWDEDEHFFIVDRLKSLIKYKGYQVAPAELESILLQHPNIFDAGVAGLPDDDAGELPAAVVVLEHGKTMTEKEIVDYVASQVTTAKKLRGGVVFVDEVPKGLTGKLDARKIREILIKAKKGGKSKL

SMILES strings stand for the structures. Active and inactive are the calls of the source.

Turning to `CC(C)=CCCC(C)=CCON=C1C[C@@H](O)[C@@H](O)[C@@H]2[C@@H]3C(=O)N(Cc4ccccc4)C(=O)[C@@H]3CC[C@@H]12`, the composite z-score is 0.546 in experiment [1]; -0.369 in experiment [2]; -0.0506 in experiment [3]; -0.266 in [4]; 1.07 in [5]; 1.44 in experiment [6]. Further, the composite z-score with Lefty1 was 0.894; in experiment [8], -0.0507. Also, the z-score in experiment [7] was 0.071; in [9], 1.19 (inactive).
Regarding `COC(=O)[C@H](C)NC(=O)CCC1CC(OC(=O)NCCc2ccc(F)cc2)CC2(CCCC(COC(=O)NCCC(C)C)O2)O1` (stereo not given in full), the composite z-score in experiment [1] worked out at 0.959; in [2], 0.168; in experiment [3], 0.0069; in [4], 0.939; in experiment [5] it was 0.577; in experiment [6], 0.761. The figures for the composite z-score (in the experiment with Lefty1; in experiment [8]) were 0.899 and 0.323, respectively. The values for the z-score in experiment [7] and in experiment [9] were 2.09 and -0.447 (inactive), respectively.
Regarding `COc1cccc([C@H]2Oc3ccc(OC)cc3C(=NO[C@H](C)c3cn([C@H](CO)Cc4ccccc4)nn3)[C@@H]2O)c1`, the composite z-score in experiment [1] was 0.533; in experiment [2], -0.323; in [3], -0.181; in experiment [4], -0.095; in experiment [5], -0.0053; in experiment [6], 0.185. Moreover, the values for the composite z-score (in the experiment on Lefty1; in experiment [8]) were 0.0027 and -0.124, respectively. The z-score is -0.685 in experiment [7] and 0.417 (inactive) in experiment [9].
In the case of `CC(CCN1CCCc2nc(C)c(C)cc21)=NOC(C)CN1CCCCc2nc(C)c(C)cc21` (stereo not given), the composite z-score is 0.363 in experiment [1]; 1.2 in experiment [2]; 0.687 in [3]; 0.567 in [4]; 1.27 in experiment [5]; 0.785 in experiment [6]. For the same compound, the composite z-score worked out at 0.91 with Lefty1 and 0.829 in experiment [8]. The z-score is 0.539 in experiment [7] and -0.0922 (inactive) in experiment [9].
With `CON=C(C)CCC(=O)OC[C@H]1O[C@H](c2ccccc2)C=C[C@@H]1Oc1ccc(OC)cc1`, the composite z-score in experiment [1] was 1.25; in experiment [2] it was -0.623; in [3], -0.0144; in [4] it was -0.45; in experiment [5] it was 0.252; in experiment [6], 0.48. Besides, the composite z-score in the experiment on Lefty1 is 0.415; in [8], -0.551. In addition, the z-score in [7] was 0.472; in experiment [9], 0.236 (inactive).
On to `CC(C)=CCCC(C)=CCON=C1C[C@@H](O)[C@@H](O)[C@@H]2[C@@H]3C(=O)N(C4CCCCC4)C(=O)[C@@H]3CC[C@@H]12`, for which the composite z-score in [1] was -0.216; in [2], 0.0286; in experiment [3] it was 0.0165; in experiment [4] it was -0.229; in experiment [5], 0.831; in experiment [6], 0.417. Besides, the results for the composite z-score (in the experiment with Lefty1; in experiment [8]) were 0.791 and -0.0783, respectively. The values for the z-score in experiment [7] and in experiment [9] were -0.64 and 0.335 (inactive), respectively.
For the compound `CCOC(=O)NN=C1C[C@@H](O)[C@@H](O)[C@@H]2[C@@H]3C(=O)N(C(C)(C)C)C(=O)[C@@H]3CC[C@H]12`, the composite z-score in experiment [1] stood at 0.322; in [2] it was 0.215; in [3] it was 0.064; in experiment [4], 0.0959; in [5] it was 0.903; in experiment [6] it was 0.647. In addition, the composite z-score was 0.279 in the experiment on Lefty1 and -0.0123 in [8]. Besides, the z-score in experiment [7] is 0.233; in experiment [9] it was 0.0659 (inactive).
As for `CCC1=NOC(CCC2CC(OC(=O)NCc3cccc4c3OCO4)CC3(CCCC(COC(=O)NCCc4ccccc4OC)O3)O2)C1` (stereo not given), the composite z-score in [1] worked out at 0.0887; in experiment [2], 1.19; in experiment [3] it was 0.494; in [4], 0.155; in experiment [5], 0.505; in experiment [6], 0.297. Further, the composite z-score was -0.0134 with Lefty1 and 0.703 in experiment [8]. Moreover, the z-score in [7] was 1.41; in [9], 0.412 (inactive).
In the case of `C=CC1=C[C@H](O)[C@@H]2O[C@@H]2C12OCCCO2`, the composite z-score is 0.837 in [1]; 0.661 in experiment [2]; 0.172 in [3]; 0.429 in experiment [4]; -0.285 in [5]; 0.151 in [6]. Besides, the composite z-score with Lefty1 was 0.0863; in experiment [8], -0.159. For the same compound, the z-score in [7] was -0.722; in experiment [9], 0.571 (inactive).
Consider `COCOc1ccc(Br)cc1C(=O)[C@@H]1O[C@H]1c1cccc(OC)c1`, for which the composite z-score in experiment [1] was -0.183; in [2] it was 0.513; in [3], 0.0147; in experiment [4], 0.488; in experiment [5], 0.339; in experiment [6] it was -0.0753. The composite z-score with Lefty1 was determined as 0.346; in experiment [8], 0.432. For the same compound, the z-score in experiment [7] is 1.1; in [9], -0.54 (inactive).
Turning to `O=C(NN=C1C[C@@H](O)[C@@H](O)[C@@H]2[C@@H]3C(=O)N(C[C@@H]4CCCO4)C(=O)[C@@H]3CC[C@H]12)OCc1ccccc1`, the composite z-score in experiment [1] is -0.0516; in [2], 0.0327; in experiment [3] it was -0.147; in experiment [4], 0.271; in experiment [5], -0.606; in experiment [6], -0.183. The composite z-score with Lefty1 was -0.793; in [8] it was 0.717. For the same compound, the z-score is -0.0539 in [7] and 0.304 (inactive) in [9].
On to `Cn1c(=O)n2n(c1=O)[C@H]1[C@H](O)[C@@H]3O[C@@H]3C(=NOCc3ccccc3)[C@H]1CC2`, for which the composite z-score in experiment [1] is 0.192; in experiment [2] it was -0.624; in experiment [3], 0.13; in experiment [4] it was -0.867; in [5], -0.104; in experiment [6] it was -0.478. Further, the composite z-score was found to be 0.3 in the experiment with Lefty1 and 0.349 in experiment [8]. In addition, the z-score in experiment [7] is 0.874; in [9] it was -0.101 (inactive).
For the compound `CO[C@@H]1COC(=O)CC=C[C@H](C)[C@H](OC)COC(=O)[C@H](C)NC(=O)CC=C[C@H]1C`, the composite z-score in experiment [1] is -0.347; in [2] it was -1.35; in experiment [3] it was -0.289; in [4], -0.394; in experiment [5] it was 1.41; in experiment [6], 0.628. Further, the composite z-score in the experiment with Lefty1 was 1.64; in experiment [8], -0.54. The z-score was 0.239 in experiment [7] and -0.304 (inactive) in [9].
On to `CCOC(=O)[C@H](CC(C)C)NC(=O)CCC1CC(OC(=O)NCc2cccc3ccccc23)CC2(CCCC(COC(=O)NCCC(C)C)O2)O1` (stereo not given in full), for which the composite z-score in experiment [1] was -0.121; in experiment [2] it was 0.572; in experiment [3], -0.394; in experiment [4] it was 0.123; in experiment [5], 0.364; in [6], 0.92. The composite z-score with Lefty1 was found to be 0.606; in experiment [8], 0.0877. The z-score in [7] is 0.652; in [9] it was -0.0038 (inactive).
With `CCOC(=O)[C@H](CC(C)C)NC(=O)CCC1CC(OC(=O)NCCc2ccc(F)cc2)CC2(CCCC(COC(=O)NCCC(C)C)O2)O1` (stereo not given in full), the composite z-score came out at 1.79 in experiment [1]; 0.0471 in experiment [2]; 0.459 in experiment [3]; 0.818 in [4]; 0.601 in experiment [5]; 0.0263 in experiment [6]. The composite z-score in the experiment on Lefty1 came out at 0.304; in experiment [8] it was 0.421. Besides, the values for the z-score in [7] and in [9] were 0.427 and 0.403 (inactive), respectively.
Turning to `COC(=O)[C@H]1[C@@H](O)[C@@]2(O)c3ccccc3O[C@@]2(c2ccccc2)[C@@H]1c1ccccc1`, the composite z-score in experiment [1] is 0.434; in [2], 0.0845; in experiment [3] it was -0.257; in experiment [4] it was -0.842; in experiment [5], 0.101; in [6] it was 0.352. Besides, the composite z-score was 0.285 in the experiment with Lefty1 and 1.01 in experiment [8]. The z-score is 0.266 in experiment [7] and 0.487 (inactive) in [9].
